# Sampled rows, rich in hits. Any-hit rate of the full collection: about 19%.
# HT1080-NT tox: qHTS for induction of synthetic lethality in tumor cells producing 2HG: qHTS for the HT-1080-NT fibrosarcoma cell line. Potency, µM (series often up to 46.1 µM), for inactives: at the top dose activity, negative = less viability, actives largely listed as cytotoxic. AID 686970, 2013. HT-1080-NT fibrosarcoma viability, CellTiter-Glo ATP luminescence, 48 h. 1.6% of 360,000 active;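 further: NT is the 2HG producing partner of a matched IDH1 knockdown line; potency means the concentration at half of the fitted maximal effect; 0% = DMSO-treated cells and -100% = media-only wells without cells; nearly all actives have a fitted effect of over 55% in size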
#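 Viability of the 2HG-overproducing fibrosarcoma line after 48 hours of compound exposure at 37 degrees C was determined by luminescence with CellTiter-Glo, and concentration-effect curves were then fitted and categorized.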
# TDP1 cell noCPT: qHTS for Inhibitors of human tyrosyl-DNA phosphodiesterase 1 (TDP1): qHTS in cells in absence of CPT; DT40 Tdp1-/- hTDP1 cells, no CPT, ATP luminescence, 48 h; Potency, µM (doses to about 46.2 µM), inactives show top-dose activity change, negative = growth inhibition, actives largely listed as inhibitors; 15% of 420,000 active; further: potency means the concentration at half of the fitted maximal effect; nearly all actives have a fitted effect of over 55% in size
#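 Chicken DT40 Tdp1-/- cells complemented with human TDP1, screened without camptothecin (DMSO vehicle only), 400 cells/well. Compounds pin-transferred, cells incubated at 37 °C for at least 48 hr. Growth read as ATP-dependent luminescence (CellTiter-Glo, 30 min at RT).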
# IL-1B inflam inh: qHTS for Inhibitors of Inflammasome Signaling: IL-1-beta AlphaLISA Primary Screen; activity change, % at 57.5 µM; THP-1 LPS/ATP IL-1B secretion, AlphaLISA, 16 h; hits give low values; 4.7% of 360,000 active; in the data active means activity change below about -50%; inconclusive means mostly about -30% to -49%
#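 Secreted IL-1B measured by AlphaLISA bead assay after 16 h compound exposure of THP-1 cells; compounds (final up to 57.5 uM) added 1 h before LPS (250 ng/mL) and ATP (1.25 mM) stimulation; lower signal means less secretion.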
# HT1080 IDH1KD tx: qHTS for induction of synthetic lethality in tumor cells producing 2HG: qHTS for the HT-1080-IDH1KD cell line; HT-1080 IDH1 knockdown viability, ATP luminescence, 48 h; Potency, µM (top dose mostly 46.1 µM), for the others: top-dose activity, negative = toxicity, most hits filed as cytotoxic; 2% of 360,000 active; AID 686971, 2013;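 further: potency means the concentration at half of the fitted maximal effect; 0% = DMSO wells and -100% = cell-free medium wells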
#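 IDH1KD HT-1080 cells, 750/well, RPMI + 5% FBS; compound pinned after 2 h settling; 48 h, 37 °C; CellTiter-Glo luminescence; % activity normalised to DMSO and no-cell wells; curves fitted, classed by r2 and efficacy.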
# DT40 TDP1 CPT: qHTS for Inhibitors of human tyrosyl-DNA phosphodiesterase 1 (TDP1): qHTS in cells in presence of CPT; chicken DT40 Tdp1-/-;hTDP1 cells + 20 nM CPT, ATP luminescence, 48 h; Potency, µM (titrated, usually from 46.2 µM), for the others: at the top dose activity change, negative = growth inhibition, hits mostly inhibitors; 12% of 420,000 active; AID 686979, 2013; further: potency means the concentration at half of the fitted maximal effect; nearly all actives have a fitted effect of over 55% in size
#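 Chicken DT40 Tdp1-/- cells stably complemented with human TDP1 were seeded at 400 cells/well in medium containing 20 nM camptothecin, exposed to pin-transferred compounds, and grown at 37 °C for at least 48 hr. Viability was read as ATP luminescence.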
# An asterisk follows results filed as active; ? = inconclusive; / = no result shown; ! = a repeat was not active; [ ] = dose if it differs, or a comment. Unless noted, the call rests on the fitted dose curve; in most records, active means well fitted curve in the direction sought with a large enough effect; inconclusive means small, poorly fitted or top-dose-only effect, or another doubt; inactive means no such curve, though single readings can be large; an effect the other way counts as inactive or inconclusive. Unless noted, on the % scale 0 is the no-effect control and ±100 the full control effect.
SMILES,HT1080-NT tox,TDP1 cell noCPT,IL-1B inflam inh,HT1080 IDH1KD tx,DT40 TDP1 CPT
CS(=O)(=O)c1ccc(C(=O)OCC(=O)NCC2CCCO2)cc1[N+](=O)[O-] (stereo not given),/,7.9µM*,/,/,10µM*
Cc1cccc(NC(=O)Cn2c(=O)n(CCCS(=O)(=O)C3CCCCC3)c(=O)c3ccccc32)c1,/,?,/,/,-8%
Cc1ccc2c3c(cccc13)-c1ccccc1C2=O,-3%,?,-20,-21%,-29%
CCOc1ccc(CCNC(=O)c2cc(-c3ccccc3)c(N3CCOCC3)s2)cc1OCC,0%,3.3µM*,13,0%,?
COc1ccc(CCn2c(=S)[nH]c(=O)c3nccnc32)cc1OC,3%,3.2µM*,/,-5%,6.3µM*
CCOc1cc(Br)c(C2C(C(=O)OC)=C(C)NC3=C2C(=O)c2ccccc23)cc1OCC (stereo not given),/,23µM*,/,/,4.6µM*
CCc1ccc(NC(=O)CC2C(=O)N(c3cccc(OC)c3)C(=O)N2Cc2ccc(F)cc2)cc1 (stereo not given),/,18µM*,/,/,23µM*
O=C(NC1CCCC1)C1C(c2ccc(C(F)(F)F)cc2)=Nc2ccccc2N1C(=O)c1cc2ccccc2[nH]1 (stereo not given),-29%,13µM*,24,-25%,?
O=C(Cc1ccc(NC(=O)N2CCSc3ncccc32)cc1)NCCc1ccccc1,/,-25%,/,/,?
CSc1cccc(NC(=O)C2CCCN2S(=O)(=O)c2ccc(Br)s2)c1 (stereo not given),?,23µM*,0,?,?
Oc1ccc2ccccc2c1/C=N/c1nc2c(s1)CCCC2,?,29µM*,0,23µM*,?
CN(C)c1ccc(C=C2C(=O)c3ccccc3C2=O)cc1,/,-21%,/,/,-5%
S=c1nc[nH]c2c1ncn2C1CCCO1 (stereo not given),4.6µM*,?,4,8.2µM*,-20%
COc1ccccc1NC(=O)CSc1c2c(nc3ccccc13)CCC2,-6%,?,?,-26%,?
O=S1(=O)CCC(NC(=S)NC2CCS(=O)(=O)C2)C1 (stereo not given),12%,-7%,-2,20%,35%
S=C(Nc1ccc2nc(-c3ccccn3)c(-c3ccccn3)nc2c1)N1CCCCC1,-6%,-21%,75,-12%,-25%
CC(=O)NCCc1ccc(S(=O)(=O)Nc2cccnc2)cc1,5%,-9%,28,24%,-15%
CCn1c(=O)cc(SCC(=O)N2CCN(c3ccccc3F)CC2)c2ccccc21,-7%,26µM*!,-17,-5%,?
CCc1ccc2[nH]c(=O)c(CN(CCCN3CCOCC3)C(=O)Nc3cccc(Cl)c3)cc2c1,?,15µM*,-62*,?,?
O=C(c1cccc(Cl)c1)N(Cc1cccc(F)c1)C1CCS(=O)(=O)C1 (stereo not given),/,-19%,/,/,-4%
O=C(O)CCn1c(SCCOc2ccccc2)nc2ccccc21,6%,4%,2,1%,7%
O=C(Nc1ccc(N2CCN(C(=O)c3ccco3)CC2)cc1)c1ccc(F)cc1,17%,21µM*,-20,18%,?
COc1ccc2c(c1OC)C(=O)N1c3ccccc3C(=O)N(Cc3ccco3)C21 (stereo not given),/,20µM*,/,/,10µM*
COc1ccc(-c2csc(NC(=O)c3c(C)noc3C)n2)cc1OC,9%,15µM*,?,3%,21µM*
CCCCN(C)S(=O)(=O)c1cc(-c2nnc3c4ccccc4c(C)nn23)ccc1C,/,7.3µM*,/,/,3.7µM*
SMILES,HT1080-NT tox,TDP1 cell noCPT,IL-1B inflam inh,HT1080 IDH1KD tx,DT40 TDP1 CPT
C=CCOC(=O)C1=C[C@@H](c2csc3ccccc23)C[C@@H](OCCCCO)O1,7%,-16%,10,7%,-25%
O=C1CCc2nc3ccccc3c(=O)n2N1,18%,-6%,23,11%,2%
CCCC(=O)Nc1cccc(S(=O)(=O)N(C)c2ccccc2)c1,6%,?,3,1%,16µM*
CC(c1nc2ccccc2[nH]1)N(C(=O)C1=NNC(=O)CC1)c1ccccc1 (stereo not given),6%,-28%,3,4%,-2%
COc1cccc2c1cc1c(=O)n(CC(=O)N3CCN(c4cccc(C)c4)C(C)C3)nc(C)n12 (stereo not given),/,4%,/,/,-22%
CCOC(=O)c1ccc(NC(=O)CC2C(=O)N(c3ccccc3)C(=O)N2C2CCCCC2)cc1 (stereo not given),/,16µM*,/,/,26µM*
CCOC(=O)c1ccc2[nH]c3c(c2c1)CCCC3C(=O)OCC (stereo not given),-11%,-26%,-10,-16%,-16%
O=C(O)/C=C/c1ccc(S(=O)(=O)N2CCN(CCN3C(=O)C4C5C=CC(C5)C4C3=O)CC2)cc1 (stereo not given),3%,-8%,-15,2%,-1%
COc1ccc(Cn2nnnc2C(c2ccc3ncccc3c2)N2CCN(C3CCCCC3)CC2)cc1 (stereo not given),-3%,?,-14,2%,?
CCN(CC)CCCNC(=O)c1ccc2c(c1)N(Cc1c(F)cccc1Cl)C(=O)c1ccccc1S2,/,15µM*,/,/,?
CC1Cc2ccccc2N1C(=O)CSc1nc2c(c(=O)n(C)c(=O)n2C)n1Cc1ccccc1 (stereo not given),4%,21µM*,-14,-3%,23µM*
COc1ccccc1C1CN(Cc2cnn(C)c2C)Cc2ccccc2O1 (stereo not given),/,-21%,/,/,-2%[9.04 µM]
Cc1ccc(C(=O)CNc2ccc(C)c(Cl)c2)cc1,-2%,-2%,0,1%,?
CCOc1ccc(NS(=O)(=O)c2ccc3[nH]c4c(c3c2)CCCC4)cc1,/,?,/,/,-23%
COc1ccc(/C=C/C(O)=C2/C(=O)NC3(C)CC2c2ccccc2O3)c(OC)c1OC (stereo not given),?,7.3µM*,-20,?,8.2µM*
Cc1ccc(C(=O)Nc2cccc(C(=O)NC3CCCCC3)c2)cc1,-30%,?,-26,?,23µM*
Cc1ccc(NC(=O)c2cc(-c3cccs3)nc3ccccc23)c(C)c1,/,?,/,/,-28%
